Results published in PubChem BioAssay AID2546 (National Center for Advancing Translational Sciences (NCATS), 2010).
In all, about 310,000 compounds went through this assay and about 11,000 (3.5%) were called active. Roughly 8% stayed inconclusive and do not appear here. For the sample, actives were picked, then their nearest neighbours and some compounds at random. A number with no mark means an inactive call. The call rests on the fitted dose curve; in most records, active means well fitted inhibition curve with a large enough effect; inconclusive means small, poorly fitted or top-dose-only effect, or effect the other way; inactive means flat fitted curve, though single readings scatter.

Assay: VP16 counterscreen qHTS for inhibitors of ROR gamma transcriptional activity;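 further: Gal4-VP16 expression switched on by copper sulfate through the metallothionein promoter; nearly all actives have a fitted effect of over 50% in size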
Settings: Drosophila S2 Gal4-VP16 UAS-luciferase, luminescence, 20 h; series mostly up to 53.6 µM; activity, negative = inhibition: at the top concentration
On the % scale 0 is the no-effect control and ±100 the full control effect; potency means the concentration at half of the fitted maximal effect.

| Structure (SMILES) | activity, negative = inhibition | Potency |
| --- | --- | --- |
| COc1ccc(-c2cc(=O)oc3cc(OC(C)C(=O)Nc4ccc(CN5CCOCC5)cc4)ccc23)cc1 (stereo not drawn) | -8.27% | – |
| Cc1cccc(C(=O)Nc2ccc(Oc3cnccn3)cc2)c1 | 18.6% | – |
| CCCCNC(=S)N/N=C1\CCCCc2ccccc21 | – | 4.47 µM (active) |
| CC1=CC(C)(C)Nc2ccc(OC(=O)C(Cc3ccccc3)N3C(=O)C4CCCCC4C3=O)cc21 (stereo not drawn) | 10.5% | – |
| CCOC(=O)c1ccc(NC2Nc3cc(C)nn3S2)cc1 (stereo not drawn) | -6.13% | – |
| O=C(CCCO)N/N=C/c1cc(Br)ccc1O | – | 12.6 µM (active) |
| Cc1nn2c(NCCN(C)C)c3c(nc2c1-c1ccccc1)CCC3 | – | 0.794 µM (active) |
| CCCC(C)NC(=O)C1CCN(C(=O)C2CC(=O)N(c3ccc(C)cc3)C2)CC1 (stereo not drawn) | 12.6% | – |
| O=C(Nc1ccc(NC(=O)c2cccs2)cc1)c1ccc2ccccc2c1 | 4.21% | – |
| Fc1ccccc1/C=C1\CCCC2=C1Nc1ncnn1C2c1ccccc1F (stereo not drawn) | – | 3.98 µM (active) |
| CCN(CC(=O)Nc1ccc(Cl)c(S(=O)(=O)N(C)C)c1)Cc1nc2ccccc2c(=O)[nH]1 | 0.788% | – |
| O=C(NC1CCCCCCC1)c1cccs1 | -16.3% | – |
| O=C(c1ccc(OC2CCN(C/C=C/c3ccc(F)cc3)CC2)cc1)N1CCCCC1 | 7.64% | – |
| O=C(O)COc1ccc(-c2nccc(-c3cccs3)n2)cc1 | – | 15.8 µM (active) |
| COc1ccc(-c2csc(NC3OC(=O)c4ccccc43)n2)cc1 (stereo not drawn) | 9.71% | – |
| CCNC(=O)CCc1nc(-c2ccc(C(C)(C)C)cc2)no1 | – | 2.51 µM (active) |
| COc1cc(C(=O)NCc2cc3cc(Cl)ccc3n2C)cc(OC)c1OC | -1.94% | – |
| COc1ccc(-c2csc(NC(=O)c3ccc(N4C(=O)CCC4=O)cc3)n2)cc1OC | -0.532% | – |
| CN(c1ccccc1)S(=O)(=O)c1ccc(Cl)c(C(=O)NCCc2c[nH]c3ccccc23)c1 | -1.77% | – |
| O=C(Oc1ccc(Br)cc1)c1cccnc1 | -1.3% | – |
| O=C(c1ccc2nc(N3CCOCC3)sc2c1)N1CCN(c2ccc(Cl)cc2)CC1 | -4.01% | – |
| COc1cc(S(=O)(=O)Nc2ncn[nH]2)ccc1Cl | -0.0885% | – |
| Cc1cc(N2CCN(C)CC2)nc2ccc(NC(=S)N3CCOCC3)cc12 | -2.43% | – |
| NCCCCCC(=O)N/N=C/c1ccc2nccnc2c1 | 4.99% | – |
| CN(Cc1nc2ccccc2s1)C(=O)c1ccc(F)cc1 | 6.74% | – |
| CC(=O)Nc1ccc(C(=O)N(C2=NC(C)CS2)c2ccc(Cl)cc2)cc1 (stereo not drawn) | 3.56% | – |
| COCCNC(=O)c1ccc2c(c1)ncn2-c1ccc(C)c(Cl)c1 | 2.37% | – |

| Structure (SMILES) | activity, negative = inhibition | Potency |
| --- | --- | --- |
| COc1ccc2cc(C(=O)C3CCCN(C(=O)c4sc(C)nc4C)C3)ccc2c1 (stereo not drawn) | -3.81% | – |
| CC(=O)NC(=S)Nc1ccc(NC(=S)NC(=O)c2ccc([N+](=O)[O-])cc2)cc1 | -20.7% | – |
| CCc1ccc(NC(=O)CC2C(=O)NCCN2C(=S)Nc2ccccc2)cc1 (stereo not drawn) | 1.61% | – |
| CS(=O)(=O)c1ccc(Cl)c(NC(=O)Nc2ccccc2)c1 | 8.24% | – |
| Cc1nc(/N=C(\N)NC(=O)NC2CCCCC2)nc2ccccc12 | – | 7.94 µM (active) |
| CC(NC(=S)Nc1ccc(OC(F)F)cc1)c1ccc(F)cc1 (stereo not drawn) | – | 12.6 µM (active) |
| CCN1CCN(CCNC(=O)c2ccc3c(c2)NC(=O)/C(=C\c2ccc(OC)c(OC)c2)S3)CC1 | -5.66% | – |
| Oc1ccc(Br)cc1/C=N/Nc1ccccn1 | – | 10 µM (active) |
| COc1cccc(-c2coc3cc4oc(=O)c(CC(=O)O)c(C)c4cc23)c1 | -10.5% | – |
| CCC(C(=O)NCc1cccnc1)n1nc(C)c2sc3ccccc3c2c1=O (stereo not drawn) | -10.1% | – |
| O=C1C2C(c3ccccc3)CC=CC2C(c2ccoc2)N1Cc1ccccc1 (stereo not drawn) | -2.18% | – |
| CC(=O)NCC(=O)N1CCCC(C(=O)c2ccc3c4c(cccc24)CC3)C1 (stereo not drawn) | 2.57% | – |
| Cc1ccnc(SCC(N)=O)n1 | 13.3% | – |
| COc1ccc(NC(=O)CCCN2C(=O)C(c3ccccc3)Oc3cccnc32)cc1 (stereo not drawn) | 0.496% | – |
| O=C(O)CSCC(=O)Nc1cccc(C(F)(F)F)c1 | 10.4% | – |
| COc1cc(CN2CCCC(C(=O)c3ccc(SC)cc3)C2)cc(Cl)c1O (stereo not drawn) | -0.743% | – |
| CC(C)(C)C(=O)Cn1c(NCCO)nc2ccccc21 | -14.2% | – |
| CCN(C(=O)COc1ccc(C(=O)c2ccccc2)cc1)c1ccccc1 | 0.177% | – |
| Brc1ccccc1C1N=C(c2ccccc2)NO1 (stereo not drawn) | -7.34% | – |
| N=c1oc2ccccc2cc1C(=O)NCc1ccccc1 | 26.3% | – |
| COCCN(CC(=O)Nc1ccccc1C)S(=O)(=O)c1ccc(S(=O)(=O)N2CCCC2)cc1 | -1.46% [at 0.365 µM] | – |
| COC(=O)c1cccc(N(CC(=O)NCC2CCCO2)C(=O)CCC(=O)Nc2cc(C)on2)c1 (stereo not drawn) | 3.36% | – |
| Cc1c2cnn(CC(=O)NCc3ccccn3)c(=O)c2c(C)n1Cc1ccc(Cl)cc1 | -2.27% | – |
| CCN(CC)S(=O)(=O)c1ccc(-c2cn3ccc(C)cc3n2)cc1 | 4.17% | – |
| CC1C(=O)N(Cc2ccccc2)c2ccccc2N1C(=O)c1ccccc1 (stereo not drawn) | 1.8% | – |
| CC(=O)c1ccc(N2CCN(C(=O)C3CCN(S(=O)(=O)c4ccc5c(c4)CC(C)N5C(=O)C4CC4)CC3)CC2)cc1 (stereo not drawn) | -8.05% | – |
